According to article PMC7862700, “An all-to-all approach to the identification of sequence-specific readers for epigenetic DNA modifications on cytosine”:

Legend:
Test in all cases: DAPPL (digital affinity profiling via proximity ligation, sequencing); 10 mM Tris-HCl pH 7.5, 50 mM NaCl, 1 mM DTT, 4% glycerol, room temperature, 30 min; GST-TFs on glutathione beads, 16-mer random dsDNA library, 0.1% formaldehyde crosslink after washing; high values mean tight binding
Settings in all cases: protein: recombinant; tags: N-terminal GST; dsDNA, one strand shown
[1] = molecular target: T1, FLI1 (Homo sapiens, UniProt Q01543 1-452)
T1 sequence: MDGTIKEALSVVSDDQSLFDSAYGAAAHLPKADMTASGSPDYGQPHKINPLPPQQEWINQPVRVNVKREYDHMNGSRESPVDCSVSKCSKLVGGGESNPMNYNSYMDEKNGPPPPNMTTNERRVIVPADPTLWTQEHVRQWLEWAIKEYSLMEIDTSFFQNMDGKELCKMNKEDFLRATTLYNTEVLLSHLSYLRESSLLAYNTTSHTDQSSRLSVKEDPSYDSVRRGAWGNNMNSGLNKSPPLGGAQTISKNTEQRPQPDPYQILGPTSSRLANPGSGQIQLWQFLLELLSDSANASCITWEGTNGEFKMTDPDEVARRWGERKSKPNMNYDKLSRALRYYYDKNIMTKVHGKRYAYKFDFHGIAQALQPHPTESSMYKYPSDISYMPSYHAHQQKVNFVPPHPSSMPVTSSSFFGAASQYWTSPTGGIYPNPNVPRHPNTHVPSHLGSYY
Summary of the method: (§1)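 The binding signal reported is, for every hexamer, its read frequency for a factor over its read frequency for the tag-only sample. Reads came from pools of yeast-expressed, GST-fused human transcription factors on glutathione beads, barcoded with DNA and mixed with that sample, which were incubated with 200 nmole of a random double-stranded 16-mer DNA library in Tris/NaCl/DTT/glycerol buffer at room temperature for 30 min. After washing, the pools were crosslinked with 0.1% formaldehyde, proximity-ligated with BsaI/T4 ligase for 1 h at 37 °C, PCR-amplified and sequenced on an Illumina NextSeq500.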

[2] = molecular target: T2, ELK1 (Homo sapiens, UniProt P19419 1-428)
T2 sequence: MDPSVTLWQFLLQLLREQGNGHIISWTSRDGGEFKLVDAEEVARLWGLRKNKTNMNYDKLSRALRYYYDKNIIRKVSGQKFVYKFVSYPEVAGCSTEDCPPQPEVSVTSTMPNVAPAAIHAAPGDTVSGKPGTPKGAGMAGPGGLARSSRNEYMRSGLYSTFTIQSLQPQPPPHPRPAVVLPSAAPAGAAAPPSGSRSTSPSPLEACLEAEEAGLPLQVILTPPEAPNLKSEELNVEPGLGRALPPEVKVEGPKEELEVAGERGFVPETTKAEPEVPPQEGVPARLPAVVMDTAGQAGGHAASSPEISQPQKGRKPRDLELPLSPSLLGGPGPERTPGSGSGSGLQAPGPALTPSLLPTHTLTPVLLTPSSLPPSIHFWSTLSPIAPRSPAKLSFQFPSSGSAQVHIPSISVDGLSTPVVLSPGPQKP
Summary of the method: as §1

[3] = molecular target: T3, GABPA (Homo sapiens, UniProt Q06546 1-454)
T3 sequence: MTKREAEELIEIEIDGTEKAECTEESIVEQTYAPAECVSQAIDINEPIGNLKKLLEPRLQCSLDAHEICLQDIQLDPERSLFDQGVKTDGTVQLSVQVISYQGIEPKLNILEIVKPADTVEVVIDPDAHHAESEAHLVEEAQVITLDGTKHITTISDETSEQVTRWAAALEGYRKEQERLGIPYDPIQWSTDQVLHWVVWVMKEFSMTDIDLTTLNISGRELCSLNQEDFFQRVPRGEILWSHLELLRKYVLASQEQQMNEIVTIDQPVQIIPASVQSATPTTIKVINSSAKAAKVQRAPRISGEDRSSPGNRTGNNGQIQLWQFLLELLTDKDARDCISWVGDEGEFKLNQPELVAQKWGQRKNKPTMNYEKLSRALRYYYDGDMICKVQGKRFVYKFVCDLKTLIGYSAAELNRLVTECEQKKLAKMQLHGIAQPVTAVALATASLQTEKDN
Summary of the method: as §1

[4] = molecular target: T4, ERG (Homo sapiens, UniProt P11308 1-479)
T4 sequence: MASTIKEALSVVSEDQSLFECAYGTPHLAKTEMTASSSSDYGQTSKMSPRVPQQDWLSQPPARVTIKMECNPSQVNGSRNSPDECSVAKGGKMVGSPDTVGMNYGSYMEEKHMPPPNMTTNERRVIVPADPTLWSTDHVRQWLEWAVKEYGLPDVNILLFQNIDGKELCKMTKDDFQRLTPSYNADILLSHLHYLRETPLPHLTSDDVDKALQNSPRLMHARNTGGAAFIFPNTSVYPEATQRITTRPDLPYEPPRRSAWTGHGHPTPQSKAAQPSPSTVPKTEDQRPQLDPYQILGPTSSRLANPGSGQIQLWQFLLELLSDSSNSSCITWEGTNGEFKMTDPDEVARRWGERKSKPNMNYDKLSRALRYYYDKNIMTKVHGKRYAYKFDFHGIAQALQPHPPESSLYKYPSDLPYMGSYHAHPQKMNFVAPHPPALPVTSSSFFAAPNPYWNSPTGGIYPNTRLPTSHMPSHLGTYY
Summary of the method: as §1

[5] = molecular target: ELF1 (Homo sapiens, UniProt P32519 1-619)
Summary of the method: as §1

[6] = molecular target: T5, EHF (Homo sapiens, UniProt Q9NZC4 1-300)
T5 sequence: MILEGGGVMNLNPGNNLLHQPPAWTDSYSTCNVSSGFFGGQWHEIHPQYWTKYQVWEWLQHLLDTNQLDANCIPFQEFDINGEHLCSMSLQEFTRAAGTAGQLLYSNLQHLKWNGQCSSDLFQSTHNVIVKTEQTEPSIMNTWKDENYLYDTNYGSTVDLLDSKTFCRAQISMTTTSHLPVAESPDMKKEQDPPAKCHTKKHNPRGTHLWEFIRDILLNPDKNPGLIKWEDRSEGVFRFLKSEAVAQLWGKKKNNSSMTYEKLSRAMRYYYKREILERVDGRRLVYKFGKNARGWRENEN
Summary of the method: as §1

[7] = molecular target: SPI1 (Homo sapiens, UniProt P17947 1-270)
Summary of the method: as §1

[8] = molecular target: SPIB (Homo sapiens, UniProt Q01892 1-262)
Summary of the method: as §1

[9] = molecular target: T6, ELK3 (Homo sapiens, UniProt P41970 1-407)
T6 sequence: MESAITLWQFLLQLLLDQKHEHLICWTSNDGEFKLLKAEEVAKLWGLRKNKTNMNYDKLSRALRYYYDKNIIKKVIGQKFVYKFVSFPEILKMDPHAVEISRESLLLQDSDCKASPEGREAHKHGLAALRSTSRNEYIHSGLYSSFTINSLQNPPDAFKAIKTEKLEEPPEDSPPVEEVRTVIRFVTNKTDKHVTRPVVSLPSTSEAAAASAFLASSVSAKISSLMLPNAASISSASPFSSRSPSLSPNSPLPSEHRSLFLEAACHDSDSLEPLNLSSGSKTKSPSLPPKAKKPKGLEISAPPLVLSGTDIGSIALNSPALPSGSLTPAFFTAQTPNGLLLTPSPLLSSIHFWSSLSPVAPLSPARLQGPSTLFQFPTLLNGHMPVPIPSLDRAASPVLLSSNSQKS
Summary of the method: as §1

ELF1, sequence (P32519 whole entry): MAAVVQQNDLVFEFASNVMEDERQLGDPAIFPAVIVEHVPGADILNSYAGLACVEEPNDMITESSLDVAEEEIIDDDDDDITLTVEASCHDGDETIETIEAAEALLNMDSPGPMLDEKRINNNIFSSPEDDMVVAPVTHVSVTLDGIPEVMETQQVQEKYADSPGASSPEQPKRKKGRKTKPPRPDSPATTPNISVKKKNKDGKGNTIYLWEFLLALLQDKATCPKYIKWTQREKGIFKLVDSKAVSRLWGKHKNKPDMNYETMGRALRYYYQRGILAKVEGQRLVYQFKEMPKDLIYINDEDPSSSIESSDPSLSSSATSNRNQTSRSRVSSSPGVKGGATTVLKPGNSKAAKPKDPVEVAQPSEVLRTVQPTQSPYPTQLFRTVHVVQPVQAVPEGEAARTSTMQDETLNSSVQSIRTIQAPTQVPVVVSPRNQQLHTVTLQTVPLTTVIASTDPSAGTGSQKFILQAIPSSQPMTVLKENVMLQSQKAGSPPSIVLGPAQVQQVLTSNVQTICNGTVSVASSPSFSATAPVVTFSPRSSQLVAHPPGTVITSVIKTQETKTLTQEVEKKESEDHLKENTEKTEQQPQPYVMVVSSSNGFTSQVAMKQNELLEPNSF
SPIB, sequence (Q01892 whole entry): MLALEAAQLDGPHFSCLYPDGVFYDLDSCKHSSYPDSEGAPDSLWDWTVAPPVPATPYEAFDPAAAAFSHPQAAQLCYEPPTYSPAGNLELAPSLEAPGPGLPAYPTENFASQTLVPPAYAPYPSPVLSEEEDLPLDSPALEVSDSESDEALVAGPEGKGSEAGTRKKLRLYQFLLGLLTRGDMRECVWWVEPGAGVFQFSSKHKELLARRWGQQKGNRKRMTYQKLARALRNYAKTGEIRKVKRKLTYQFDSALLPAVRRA

Sequence	binding signal [1]	binding signal [2]	binding signal [3]	binding signal [4]	binding signal [5]	binding signal [6]	binding signal [7]	binding signal [8]	binding signal [9]
GGTCCC	1.13 fold enrichment (6-mer frequency, TF over GST control)	1.21 fold enrichment (6-mer frequency, TF over GST control)	1.16 fold enrichment (6-mer frequency, TF over GST control)	1.21 fold enrichment (6-mer frequency, TF over GST control)	1.17 fold enrichment (6-mer frequency, TF over GST control)	1.19 fold enrichment (6-mer frequency, TF over GST control)	1.1 fold enrichment (6-mer frequency, TF over GST control)	1.31 fold enrichment (6-mer frequency, TF over GST control)	1.16 fold enrichment (6-mer frequency, TF over GST control)
TAGGAA	1.07 fold enrichment (6-mer frequency, TF over GST control)	1 fold enrichment (6-mer frequency, TF over GST control)	1.04 fold enrichment (6-mer frequency, TF over GST control)	1.17 fold enrichment (6-mer frequency, TF over GST control)	1.03 fold enrichment (6-mer frequency, TF over GST control)	1.25 fold enrichment (6-mer frequency, TF over GST control)	1.23 fold enrichment (6-mer frequency, TF over GST control)	1.28 fold enrichment (6-mer frequency, TF over GST control)	1.03 fold enrichment (6-mer frequency, TF over GST control)
TCTACG	1.37 fold enrichment (6-mer frequency, TF over GST control)	1.4 fold enrichment (6-mer frequency, TF over GST control)	1.3 fold enrichment (6-mer frequency, TF over GST control)	1.32 fold enrichment (6-mer frequency, TF over GST control)	1.38 fold enrichment (6-mer frequency, TF over GST control)	1.32 fold enrichment (6-mer frequency, TF over GST control)	1.49 fold enrichment (6-mer frequency, TF over GST control)	1.44 fold enrichment (6-mer frequency, TF over GST control)	1.28 fold enrichment (6-mer frequency, TF over GST control)
GCCTCA	1.34 fold enrichment (6-mer frequency, TF over GST control)	1.34 fold enrichment (6-mer frequency, TF over GST control)	1.34 fold enrichment (6-mer frequency, TF over GST control)	1.13 fold enrichment (6-mer frequency, TF over GST control)	1.25 fold enrichment (6-mer frequency, TF over GST control)	1.17 fold enrichment (6-mer frequency, TF over GST control)	1.17 fold enrichment (6-mer frequency, TF over GST control)	1.25 fold enrichment (6-mer frequency, TF over GST control)	1.19 fold enrichment (6-mer frequency, TF over GST control)
